Source: PubChem BioAssay (NCATS)
Records with an inconclusive call do not appear. Calls of active or inactive are those of the source. Unless noted, the call rests on the fitted dose curve; in most records, active means well fitted curve in either direction with a large enough effect (not every such curve was filed as active); inconclusive means small, poorly fitted or top-dose-only effect, or another doubt; inactive means flat fitted curve, though single readings scatter.

How the values were obtained:
[1] = molecular target: Lysosomal acid glucosylceramidase (Homo sapiens) (UniProt P04062); assay: Glucocerebrosidase-p2 (AID 348; in the data active means potency below about 10 µM; further: potency means the concentration at half of the fitted maximal effect); settings: purified GBA, blue fluorogenic substrate, 40 min
Summary of the method: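 Compounds titrated from 0.6 nM upwards against 0.2 nM enzyme in pH 5.9 citric acid/KH2PO4, taurocholate, tween-20; blue fluorogenic substrate 80 uM, 40 min room temperature, stopped and read Ex 365/Em 440 for AC50.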

[2] = AP1 Signaling Pathway (AID 357); settings: ME-180 AP-1-bla reporter, EGF-induced, beta-lactamase ratio, 5 h; at 7.69 µM (top of the series) unless noted;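 further: ME-180 reporter cells stimulated with EGF at its EC50 level; on the % scale 0 is the no-effect control and ±100 the full control effect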
Summary of the method: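 Modulation of EGF-driven AP-1 transcription was assessed with a beta-lactamase reporter in ME-180 cells. Compound and EC50 EGF were co-incubated 5 hours at 37 °C before 2.5-hour CCF4 loading at room temperature and dual-emission reading.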

[3] = NFAT Signaling Pathway (AID 444); settings: Jurkat NFAT-bla M1, carbachol, beta-lactamase ratio, 5 h; at 7.69 µM (top of the series) unless noted;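 further: carbachol stimulus at about its EC50 of 1 µM final; on the % scale 0 is the no-effect control and ±100 the full control effect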
Summary of the method: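 Read-out: CCF4 FRET ratio (460 nm/530 nm) after 1 h RT dye loading, used for %activity and AC50 from titration series. Cells: Jurkat NFAT-β-lactamase/M1 line, treated with compound plus 1 uM carbachol for 5 h, 37 °C.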

[4] = Stat Signaling Pathway (AID 446); settings: ME-180 SIE beta-lactamase reporter, IL-6 stimulated, 5 h; at 7.69 µM (top of the series) unless noted;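 further: ME-180 cervical cancer cells given 40 pM IL-6 alongside compound; SIE-controlled beta-lactamase reporter measured as 460/530 nm FRET emission ratio; on the % scale 0 is the no-effect control and ±100 the full control effect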
Summary of the method: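 Screening format detects activators and inhibitors alike: ME-180 SIE-bla cells stimulated at 40 pM IL-6 for 5 hrs with compound, then dual-emission beta-lactamase read at 405 nm excitation.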

[5] = molecular target: Glucocorticoid receptor (Homo sapiens) (UniProt P04150); assay: GR-GFP Redistribution (AID 450;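 active means compounds whose dose series gives a full or clear partial fitted curve of increased nuclear translocation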; further: potency means the concentration at half of the fitted maximal effect); settings: U2OS GR-GFP nuclear translocation, laser cytometry, 2 h
[6] = molecular target: Glucocorticoid receptor (Homo sapiens) (UniProt P04150); assay: GR-EFC Redistribution (AID 451; calls by dose curve; further: potency means the concentration at half of the fitted maximal effect); settings: CHO-K1 GR-EFC translocation, beta-gal luminescence, 2 h
Summary of the method: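 Translocation of GR-ED fusion to nuclear EA restores b-gal, read by luminescence after 1 h room-temperature detection. Engineered CHO-K1 biosensor cells, 1,000/well, exposed 2 h at 37 C to titrations up to 46 uM final.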

[7] = molecular target: Mitogen-activated protein kinase 10 (Mus musculus) (UniProt Q61831); assay: JNK3 AlphaScreen Assay (AID 530); settings: JNK3 lysate, c-Jun phosphorylation; series mostly up to 11.4 µM;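 further: kinase came from lysate of stimulated human HepG2 cells; signal reports phosphorylation of biotinylated GST-cJun 1-79 at Ser73 with 10 µM ATP; on the % scale 0 is the no-effect control and ±100 the full control effect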
Summary of the method: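 Compound titrations were preincubated 15 minutes at room temperature with substrate, antibody and pre-activated JNK3-containing HepG2 lysate. Reactions were started with 10 uM ATP and stopped with EDTA-containing bead buffer for AlphaScreen detection.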

[8] = molecular target: 3',5'-cyclic-AMP phosphodiesterase 4B (Homo sapiens) (UniProt Q07343); assay: qHTS Assay for Inhibitors of PDE-IV (AID 607; active means well fitted activation curve with a large enough effect in the main read-out, with a control signal flat, not every such curve was filed as active; further: % of control where 0% means no effect); settings: HEK293 ACTOne CNG channel cells, membrane potential fluorescence; series mostly up to 22.9 µM
Summary of the method: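 The readout is membrane depolarisation from a cAMP-sensing CNG channel, detected with a potential dye at ex 535/em 590. Cells were HEK293-derived (endogenous PDE-IV) at 1000 cells/well, titrated up to 22.9 uM final.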

Lysosomal acid glucosylceramidase (Homo sapiens), sequence (P04062 whole entry, looked up): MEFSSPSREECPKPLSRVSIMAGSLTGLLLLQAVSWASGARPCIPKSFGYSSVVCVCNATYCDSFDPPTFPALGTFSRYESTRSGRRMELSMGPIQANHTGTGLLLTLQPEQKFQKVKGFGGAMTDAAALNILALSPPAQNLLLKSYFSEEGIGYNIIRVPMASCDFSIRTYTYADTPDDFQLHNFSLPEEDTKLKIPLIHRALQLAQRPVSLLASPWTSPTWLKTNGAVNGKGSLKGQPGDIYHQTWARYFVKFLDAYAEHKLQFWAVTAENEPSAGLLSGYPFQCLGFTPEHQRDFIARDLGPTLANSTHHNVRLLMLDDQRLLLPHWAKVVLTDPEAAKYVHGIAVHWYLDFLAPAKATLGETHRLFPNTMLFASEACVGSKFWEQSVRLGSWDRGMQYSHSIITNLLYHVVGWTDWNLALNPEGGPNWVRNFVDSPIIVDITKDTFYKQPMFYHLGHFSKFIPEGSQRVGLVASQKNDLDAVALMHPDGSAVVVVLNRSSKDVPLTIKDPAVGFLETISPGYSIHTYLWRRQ
Glucocorticoid receptor (Homo sapiens), sequence (P04150 whole entry, looked up, the tested form may be a part): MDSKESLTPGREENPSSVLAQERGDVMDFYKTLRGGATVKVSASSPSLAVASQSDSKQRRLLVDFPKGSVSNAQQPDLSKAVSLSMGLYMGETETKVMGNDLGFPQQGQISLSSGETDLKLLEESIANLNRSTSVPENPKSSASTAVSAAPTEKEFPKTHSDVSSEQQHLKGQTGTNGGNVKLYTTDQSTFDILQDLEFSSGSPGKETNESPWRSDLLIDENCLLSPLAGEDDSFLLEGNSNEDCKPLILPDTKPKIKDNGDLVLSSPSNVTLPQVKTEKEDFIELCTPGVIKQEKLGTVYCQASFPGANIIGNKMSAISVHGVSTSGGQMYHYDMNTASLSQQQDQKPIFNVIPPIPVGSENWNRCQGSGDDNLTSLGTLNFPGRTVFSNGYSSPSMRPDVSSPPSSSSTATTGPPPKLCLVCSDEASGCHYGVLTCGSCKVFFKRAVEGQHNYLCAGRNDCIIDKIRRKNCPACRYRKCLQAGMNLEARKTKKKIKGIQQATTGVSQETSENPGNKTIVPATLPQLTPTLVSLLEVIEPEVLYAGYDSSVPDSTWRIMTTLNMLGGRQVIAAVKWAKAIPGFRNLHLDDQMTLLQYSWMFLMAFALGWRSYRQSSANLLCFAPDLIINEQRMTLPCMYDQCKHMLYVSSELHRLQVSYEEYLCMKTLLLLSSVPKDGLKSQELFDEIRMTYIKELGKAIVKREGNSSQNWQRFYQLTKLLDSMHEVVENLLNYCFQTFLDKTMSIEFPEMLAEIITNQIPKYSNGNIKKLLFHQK
3',5'-cyclic-AMP phosphodiesterase 4B (Homo sapiens), sequence (Q07343 whole entry, looked up): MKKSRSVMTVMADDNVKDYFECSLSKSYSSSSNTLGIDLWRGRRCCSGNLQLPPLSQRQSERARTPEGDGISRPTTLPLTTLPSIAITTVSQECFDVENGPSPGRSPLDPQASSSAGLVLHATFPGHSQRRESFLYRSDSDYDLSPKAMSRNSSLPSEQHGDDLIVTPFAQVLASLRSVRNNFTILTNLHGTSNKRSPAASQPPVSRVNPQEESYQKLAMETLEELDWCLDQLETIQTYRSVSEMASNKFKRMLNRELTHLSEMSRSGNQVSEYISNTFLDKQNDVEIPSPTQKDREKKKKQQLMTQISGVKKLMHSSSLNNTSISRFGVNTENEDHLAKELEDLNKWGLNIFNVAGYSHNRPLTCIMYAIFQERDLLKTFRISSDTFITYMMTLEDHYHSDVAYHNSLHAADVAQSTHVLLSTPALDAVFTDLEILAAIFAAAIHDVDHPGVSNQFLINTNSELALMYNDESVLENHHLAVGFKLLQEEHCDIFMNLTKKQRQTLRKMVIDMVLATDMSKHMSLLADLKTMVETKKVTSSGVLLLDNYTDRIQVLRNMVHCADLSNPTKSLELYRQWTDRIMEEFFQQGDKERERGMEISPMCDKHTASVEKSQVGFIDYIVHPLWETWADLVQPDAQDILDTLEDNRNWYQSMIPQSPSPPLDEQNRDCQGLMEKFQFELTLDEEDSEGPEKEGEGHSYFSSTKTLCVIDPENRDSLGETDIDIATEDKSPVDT

CC(C)=N[C@H](C(=O)O)C(C)(C)S
inactive: Potency [1] > 11.4 µM | activity change, negative = inhibition [2] 10% | activity change, negative = inhibition [3] 3.46% | activity, negative = inhibition [4] 6.64% | Potency [5] > 46 µM | Potency [6] > 9.22 µM | Potency [7] | Potency [8]

NC1(C(=O)OCc2ccccc2)CCCC1
inactive: Potency [1] > 11.4 µM | activity change, negative = inhibition [2] 8.77% | activity change, negative = inhibition [3] -4.79% | activity, negative = inhibition [4] 3.45% | Potency [5] > 46 µM | Potency [6] > 9.22 µM | Potency [7] | Potency [8]

CC(=O)[C@@]1(N=Nc2ccc(S(N)(=O)=O)cc2)CCOC1=O
inactive: Potency [1] > 11.4 µM | activity change, negative = inhibition [2] -8.54% | activity change, negative = inhibition [3] 5.28% | activity, negative = inhibition [4] 6.55% | Potency [5] > 46 µM | Potency [6] > 9.22 µM | Potency [7] | Potency [8]

NCC(=O)[C@@H](O)[C@H](O)[C@H](O)CO
inactive: Potency [1] > 11.4 µM | activity change, negative = inhibition [2] -1.89% | activity change, negative = inhibition [3] 8.35% | activity, negative = inhibition [4] 3.6% | Potency [5] > 46 µM | Potency [6] > 9.22 µM | Potency [7] | Potency [8]

c1ccc(B2OC[C@@H]3OB(c4ccccc4)O[C@H]([C@@H]4COB(c5ccccc5)O4)[C@@H]3O2)cc1
inactive: Potency [1] > 11.4 µM | activity change, negative = inhibition [2] -8.96% | activity change, negative = inhibition [3] 19.9% | activity, negative = inhibition [4] -6.35% | Potency [5] > 46 µM | Potency [6] > 9.22 µM | Potency [7] | Potency [8]

CN(C)Cc1nsc(N(C)C)n1
inactive: Potency [1] > 11.4 µM | activity change, negative = inhibition [2] 6.96% | activity change, negative = inhibition [3] 0.0247% | activity, negative = inhibition [4] 11.1% | Potency [5] > 46 µM | Potency [6] > 9.22 µM | Potency [7] | Potency [8]

C[C@H]1[C@H](C)CC[C@]2(C(=O)O)CC[C@]3(C)C(=CC[C@@H]4[C@]5(C)C[C@H](O)[C@@H](O)[C@@](C)(CO)[C@@H]5[C@H](O)C[C@@]43C)[C@H]12
inactive: Potency [1] > 11.4 µM | activity change, negative = inhibition [2] -6.13% | activity change, negative = inhibition [3] 27.7% | activity, negative = inhibition [4] 8.93% | Potency [5] > 46 µM | Potency [6] > 9.22 µM | Potency [7] | Potency [8]

OC(Cc1ccccc1)(Cc1ccccc1)c1ccccc1
inactive: Potency [1] > 11.4 µM | activity change, negative = inhibition [2] -8.82% | activity change, negative = inhibition [3] -15.2% | activity, negative = inhibition [4] 11% | Potency [5] > 46 µM | Potency [6] > 9.22 µM | Potency [7] | Potency [8]

C[C@H](Br)C(=O)Nc1ccc(C(=O)O)c(O)c1
inactive: Potency [1] > 11.4 µM | activity change, negative = inhibition [2] 1.78% | activity change, negative = inhibition [3] -22.6% | activity, negative = inhibition [4] -4.23% | Potency [5] > 46 µM | Potency [6] > 9.22 µM | Potency [7] | Potency [8]

CCSCCCC(=O)O
inactive: Potency [1] > 11.4 µM | activity change, negative = inhibition [2] -6.6% | activity change, negative = inhibition [3] 2.17% | activity, negative = inhibition [4] 8.19% | Potency [5] > 46 µM | Potency [6] > 9.22 µM | Potency [7] | Potency [8]

c1ccc(-c2ccc(-c3ccc(C4=NCCN4)cc3)o2)cc1
inactive: Potency [1] > 11.4 µM | activity change, negative = inhibition [2] 8.2% | activity change, negative = inhibition [3] 9.65% | activity, negative = inhibition [4] 25.4% | Potency [5] > 46 µM | Potency [6] > 9.22 µM | Potency [7] | Potency [8]

C[N+](C)(C)CC(=O)N/N=C\c1ccncc1
inactive: Potency [1] > 11.4 µM | activity change, negative = inhibition [2] -2.8% | activity change, negative = inhibition [3] 3.32% | activity, negative = inhibition [4] 8.79% | Potency [5] > 46 µM | Potency [6] > 9.22 µM | Potency [7] | Potency [8]

O=P(O)(O)O[C@@H]1O[C@H](CO)[C@@H](O)[C@H](O)[C@@H]1O
inactive: Potency [1] > 11.4 µM | activity change, negative = inhibition [2] 4.24% | activity change, negative = inhibition [3] 2.61% | activity, negative = inhibition [4] 6.12% | Potency [5] > 46 µM | Potency [6] > 9.22 µM | Potency [7] | Potency [8]

CC(CO)(CO)Nc1ncnc2ccccc12
inactive: Potency [1] > 11.4 µM | activity change, negative = inhibition [2] 4.46% | activity change, negative = inhibition [3] 9.62% | activity, negative = inhibition [4] 12.4% | Potency [5] > 46 µM | Potency [6] > 9.22 µM | Potency [7] | Potency [8]

NC(N)=NC[C@H](N)C(=O)O
inactive: Potency [1] > 11.4 µM | activity change, negative = inhibition [2] 1.65% | activity change, negative = inhibition [3] 10.9% | activity, negative = inhibition [4] 0.308% | Potency [5] > 46 µM | Potency [6] > 9.22 µM | Potency [7] | Potency [8]

CCOC(=O)c1c(O)[nH]c(=O)c(CC)c1C
inactive: Potency [1] > 11.4 µM | activity change, negative = inhibition [2] -5.14% | activity change, negative = inhibition [3] -3.29% | activity, negative = inhibition [4] 13.4% | Potency [5] > 46 µM | Potency [6] > 9.22 µM | Potency [7] | Potency [8]

O=C(O)c1cccc(C[C@H](Br)C(=O)O)c1
inactive: Potency [1] > 11.4 µM | activity change, negative = inhibition [2] 3.81% | activity change, negative = inhibition [3] 14.3% | activity, negative = inhibition [4] 9.47% | Potency [5] > 46 µM | Potency [6] > 9.22 µM | Potency [7] | Potency [8]
